Drawing on PubChem BioAssay AID686949 (The Scripps Research Institute Molecular Screening Center, 2013), this text covers activation for 79 compounds.

The campaign covered roughly 3,200 compounds. About 2,200 (69%) were called active. The set was probably picked from earlier hits. Only a sample is shown. A number with no mark means an inactive call.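 The calls were made as follows: active = activation, as change over the incubation, above the mean of all tested compounds plus 3 SD (cut at about 13% in these data); inactive = the rest.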

The experiment deals with Kallikrein-7 (Homo sapiens) (UniProt P49862). In words: activation of human kallikrein-7 proenzyme – biochemical, fluorescence intensity, triplicate, confirmation (AID 686949). Particulars: purified proKLK7, EDANS-DABCYL substrate fluorescence; at 7 µM; stronger effect = higher value; scaled: vehicle 0, mature enzyme 100.
Chain of Kallikrein-7 (Homo sapiens) (P49862 whole entry, looked up): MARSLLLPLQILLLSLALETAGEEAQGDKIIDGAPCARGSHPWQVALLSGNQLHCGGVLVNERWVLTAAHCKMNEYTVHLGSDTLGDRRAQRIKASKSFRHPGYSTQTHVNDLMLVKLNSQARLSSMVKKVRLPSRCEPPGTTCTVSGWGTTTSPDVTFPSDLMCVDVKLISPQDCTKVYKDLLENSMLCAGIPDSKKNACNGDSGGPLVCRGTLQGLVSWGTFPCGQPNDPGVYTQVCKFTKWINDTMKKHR
As for `O=C(O)c1cccnc1Sc1ncnc2sc3c(c12)CCC3`, the activation is 17.9% (active).

For the compound `COCc1cc(=O)oc2cc(NS(=O)(=O)c3ccc(C)cc3)ccc12`, the activation is 72.3% (active).

For `CCN1CCCC1CNC(=O)c1cc2cc(OC)c(OC)cc2[nH]1` (centres undefined), the activation was 24.7% (active).

As to `O=c1oc2cc(O)ccc2cc1-c1ccc(F)cc1`, the activation is 76% (active).

Consider `COC(=O)Cc1cc(=O)oc2c(C)c(O)ccc12`, for which the activation was 68% (active).

As to `COc1ccc2oc(=O)c(C(=O)N3CCCC3)cc2c1`, the activation is 23.8% (active).

Turning to `Cc1ccc2nc3c(cc(C(=O)NCCc4ccccc4)c(=N)n3CC3CCCO3)c(=O)n2c1` (centres undefined), the activation was -15.4%.

Consider `Cc1cc(C)c(C#N)c(SCC(=O)NN2CC(=O)N(c3ccccc3F)CC2=O)n1`, for which the activation is 52.8% (active).

As to `O=C(Oc1c(-c2ccco2)oc2ccccc2c1=O)c1cccnc1`, the activation was 22.3% (active).

Consider `COCC(=O)Nc1nnc(COc2ccccc2)s1`, for which the activation was -0.07%.

Take `CNC(=O)COC(=O)c1cc(-c2ccc(OC)cc2)nc2ccccc12`: the activation was 88.7% (active).

For `CC(=O)Nc1ccc(S(=O)(=O)NCC(=O)OCc2cc(=O)oc3ccc4ccccc4c23)cc1`, the activation is 218% (active).

Take `N#Cc1nc(-c2cccc3ccccc23)oc1N`: the activation is 70.2% (active).

With `CC(=O)Nc1cc2ccc(OC(C)=O)cc2oc1=O`, the activation was 125% (active).

As to `CC(=O)Nc1ccc(-c2cn3cccnc3n2)cc1`, the activation was 74% (active).

`COc1ccc(-c2cn3cccnc3n2)cc1`: the activation was 68.6% (active).

`CCOC(OCC)c1ccc(/C=C\c2nccc(N)n2)cc1`: the activation was -9.52%.

As for `Cc1oc2nc(SCC(=O)Nc3ccc(S(N)(=O)=O)cc3)nc(NC(=O)c3ccccc3)c2c1C`, the activation is 5.56%.

Turning to `CCN(CC)CCCC(C)n1c2nc(=O)[nH]c(=O)c-2nc2cc(Cl)ccc21` (centres undefined), the activation is 75.6% (active).

As to `CC(=O)Nc1nc2ncccn2c1-c1ccc(C(F)(F)F)cc1`, the activation is 30.9% (active).

As to `CNc1cncc(-c2cccc(C(=O)N3CCOCC3)c2)n1`, the activation is 38.8% (active).

For the compound `COc1ccc(CNC(=O)COC(=O)C2=Cc3ccccc3OC2)cc1`, the activation is 9.73%.

As for `O=C(OC1CCOC1=O)c1ccc(-c2nc3ccccc3s2)s1` (centres undefined), the activation was 17.6% (active).

Take `CCCCN(C)CCCNC(=O)c1cc(-c2cccs2)nc2ccccc12`: the activation is -47.1%.

Regarding `CCS(=O)(=O)Nc1cc(C(=O)OC)ccc1C(=O)OC`, the activation is 10%.

For `Cc1cc2c(nc1C)CCCN2C`, the activation was 0.32%.

Consider `CCN1CCc2c(C#N)c(NCc3ccccc3)nc(NCCO)c2C1`, for which the activation is 31.4% (active).

Regarding `Nc1ccc2nn(-c3ccc(Cl)cc3)nc2c1`, the activation is 65.8% (active).

As to `CC(=O)Oc1ccc2c(C)c(CC(C)O)c(=O)oc2c1` (centres undefined), the activation was 72.5% (active).

Take `O=C1NC(c2cccc(Cl)c2)Nc2ccccc21` (centres undefined): the activation is 20.5% (active).

In the case of `COc1ccc(C2=CC(c3cccc(OC)c3)n3nnnc3N2)cc1` (centres undefined), the activation was -12.2%.

On to `COc1cc(/C=C/C(=O)Nc2ccc(OC)c(S(=O)(=O)N3CCOCC3)c2)ccc1OCC#N`, for which the activation was 96.2% (active).

For `CCn1c(=N)c(C(=O)NCCCOC)cc2c(=O)n3cccc(C)c3nc21`, the activation was 72.2% (active).

Regarding `O=C(Nc1nncs1)c1ccccc1NS(=O)(=O)c1cccs1`, the activation was 26.4% (active).

Turning to `CC1(C)Oc2ccc3ccc(=O)oc3c2/C(=N/O)C1=O`, the activation was 89.9% (active).

As to `CC(=O)Nc1nc(C)c(-c2csc(Nc3ccc(S(N)(=O)=O)cc3)n2)s1`, the activation is 17.4% (active).

With `O=C(O)c1ccc2c(c1)C(=O)N(c1ccc(/C=C/C(=O)c3ccccc3)cc1)C2=O`, the activation was 703% (active).

For the compound `Cc1cc(C)c2c(n1)nn1c(-n3ccnc3)cc(C)nc21`, the activation is 50.2% (active).

On to `CCCCCn1c(=O)c(C(=O)OCC)c(Cl)c2ccccc21`, for which the activation was -0.17%.

As for `COC(=O)c1ccc(C2C3=C(Nc4nnnn42)c2ccccc2OC3)cc1` (centres undefined), the activation is 5.83%.

For the compound `Cc1ccsc1-c1cc(C(=O)O)c2c(ccc3ccccc32)n1`, the activation was 19.8% (active).

With `CN(CCc1ccccn1)S(=O)(=O)c1ccc2c3c(cccc13)C(=O)N2`, the activation is 68.2% (active).

Take `FC(F)(F)Oc1ccc(-c2cn3cccnc3n2)cc1`: the activation is 36.4% (active).

Consider `COCCN(CCOC)c1nc(N)c2c(N)nc3c(c2c1C#N)CC(=O)N3Cc1ccc(Cl)cc1`, for which the activation was -29.9%.

With `CCCCCC(=O)Nc1ccc(-c2cn3cccnc3n2)cc1`, the activation was 24.5% (active).

Consider `CC(C)(C)C(=O)Nc1ccc(-c2cn3cccnc3n2)cc1`, for which the activation is 73.9% (active).

For `CCCN(CC(=O)NC(=O)NC1CCCCC1)CC(=O)Nc1cc(Cl)ccc1Cl`, the activation is 1.91%.

With `COc1cc2c(cc1OC)C(C(C)C)=NC(C)(C)C2`, the activation was 63.8% (active).

Consider `CCN(CC(=O)Nc1c(F)cccc1F)C(=O)c1ccc(-c2ccc(C(C)=O)cc2)o1`, for which the activation was -16.9%.

On to `COc1c(N2CCN(C(=S)Nc3ccccc3F)C(C)C2)c(F)cc2c(=O)c(C(=O)O)cn(C3CC3)c12` (centres undefined), for which the activation is 18.5% (active).

On to `COc1ccc(-c2cc(C(=O)n3cnc4ccccc43)c3ccccc3n2)cc1`, for which the activation is 56.7% (active).

Consider `CC(C)(C)OC(=O)c1c(N)n(CCCN2CCCC2=O)c2nc3ccccc3nc12`, for which the activation is 69.5% (active).

In the case of `COc1cc2c(cc1OC)CC1(CCCCC1)N=C2`, the activation is 43.5% (active).

As to `Cc1c(C)c2c(OCC(=O)NCCCO)cc3c(c2oc1=O)CCC(C)(C)O3`, the activation is 44.6% (active).

On to `CN(C)CCN1CCN(c2cc(-c3cccc(Cl)c3)nc3ccnn23)CC1`, for which the activation is 0.23%.

For `NC(N)=Nc1nc(-c2ccccc2)c2cc(Cl)ccc2n1`, the activation was -1.67%.

`CCCc1cc(=O)oc2c(C)c(O)c(CN3CCCCC3)cc12`: the activation was 62.8% (active).

Consider `CCOc1ccccc1C1C(C(=O)OC)=CN(C)C=C1C(=O)OC`, for which the activation is -23.5%.

In the case of `Cc1cccc(C)c1NC(=O)C(c1ccccc1)N1CC(=O)Nc2ccccc21` (centres undefined), the activation is 40.3% (active).

Regarding `Cc1nn(-c2ccccc2)c(C)c1NC(=O)COC(=O)c1cc(Cl)ccc1O`, the activation was 24.2% (active).

Regarding `C[C@@H]1C(c2ccc(F)cc2)=NN(c2ccc(Br)cc2)[C@H]1C(=O)N1CCOC1=O`, the activation was 27.9% (active).

As to `Cn1cccc1/C=N/NC(=O)CNc1cccc2ccccc12`, the activation is 2.27%.

Consider `COc1ccc2nc(-c3ccccn3)ccc2c1`, for which the activation is 3.28%.

As for `CCN1CCN(C(=O)c2cc3cc4ccc(OC)cc4nc3s2)CC1`, the activation was -15.9%.

In the case of `CC(C)(C)Nc1c(-c2cccs2)nc2ccccn12`, the activation was -59.6%.

As to `CCN1CCN(C(=O)Cn2nc(C)n3c(cc4c(OC)cccc43)c2=O)CC1`, the activation was 21% (active).

Consider `O=c1oc2c(CN3CCCCC3)c(O)ccc2c2c1CCCCC2`, for which the activation is 74.6% (active).

For `CCOc1c2ccc(C(=O)NCc3ccc4c(c3)OCO4)cc2nn1C`, the activation is 7.8%.

Take `COCCCn1c(-c2cccs2)nc2nc3ccccc3nc21`: the activation is 24.1% (active).

Regarding `COc1ccc2nc(Nc3nc4cc5c(cc4s3)OCCO5)sc2c1`, the activation was -12.6%.

Regarding `CC(=O)N1CCN(C(=O)c2cc(-c3ccc(C)o3)nc3ccccc23)CC1`, the activation is 62.7% (active).

With `CN(C(=O)COc1ccccc1)c1nnc(-c2ccncc2)s1`, the activation was 111% (active).

Regarding `Cc1ccc(-c2nn(-c3ccccc3)cc2/C=C/C(=O)Nc2cccc(S(N)(=O)=O)c2)cc1`, the activation is 263% (active).

With `CCC1=C(C(=O)OC)C(c2cc(OC)ccc2OC)C(C#N)=C(N)O1` (centres undefined), the activation is 32.8% (active).

For `O=c1c(-c2ccccc2)coc2c(CN3CCOCC3)c(O)ccc12`, the activation was 18.1% (active).

For the compound `CC1(C)CC(=O)c2cc(OCC(=O)NCC3CCCO3)ccc2O1` (centres undefined), the activation is 48.1% (active).

With `CCCn1c(=NC(C)=O)c(C(=O)OCC)cc2c(=O)n3ccccc3nc21`, the activation is 33.5% (active).

Regarding `Oc1ccc2ccc3cccc[n+]3c2c1`, the activation is 34.6% (active).

Turning to `CN(C(=O)c1ccccn1)c1nnc(-c2ccccn2)s1`, the activation was 74% (active).
